High-throughput results deposited in PubChem BioAssay by several laboratories.
TROY NFkB inh: inhibitors of TROY-driven NF-kB signaling, primary screen, Q293 LMP1-TROYcd cells, NF-kB luciferase, uHTS. Q293 LMP1-TROYcd NF-kB luciferase reporter, 4 h. inhibition, % at 10 µM. 360,000 compounds, 0.98% hits;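 active = compounds whose plate-normalised and pattern-corrected inhibition of the luciferase reporter signal at the single screening dose is 50% or more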
Peg3 prom inh-1: Peg3 promoter-driven luciferase inhibitors, primary screen, cell-based, HeLa, luciferase luminescence; 360,000 compounds, 1.7% hits; inhibition, % at 20 µM; HeLa PEG-Prom luciferase reporter, overnight; AID 588405, 2011;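 active = inhibition of at least 50% at 20 µM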
MITF TRPM1 inh: inhibitors of MITF-dependent TRPM1 promoter reporter, primary screen, cell-based, SK-MEL-5, single point, luciferase. SK-MEL-5 TRPM1 promoter luciferase, 24 h. 330,000 compounds, 0.83% hits. AID 488899, 2010. inhibition, % at 12.5 µM;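 active = mean inhibition across replicates of 60% or more, whatever share of single replicates reaches that level; inconclusive = some that reach 60%, reason not given; inactive = mean inhibition across replicates below 60%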
TWEAK Fn14 block: inhibitors of TWEAK-Fn14 signaling, primary screen, luciferase reporter cells, uHTS; TWEAK-stimulated Fn14 reporter cells, luciferase luminescence, 8 h; inhibition, % at 10 µM; 360,000 compounds, 2% hits; in the data active = inhibition above about 50%
LMP1 NFkB inh: EBV LMP1-driven NF-kappaB luciferase reporter inhibitors, primary screen, cell-based, luminescence, single point; LMP1-induced NF-kappaB luciferase reporter cells; inhibition, % at 12.5 µM; 350,000 compounds, 0.69% hits; in the data active = inhibition above about 41%; inconclusive = no clear call, values can overlap the other calls;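 also: 0% = neutral control wells and 100% = reference inhibitor control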
Shn3 3UTR inh: reduction of Shn3 3'UTR firefly luciferase signal, primary screen, Schnurri-3 inhibitor project, cell-based, Clone20 osteoblasts, set 2. AID 588674, 2011. Clone20 osteoblast Shn3 3'UTR firefly luciferase, 24 h. 360,000 compounds, 0.52% hits. inhibition, % at 12.5 µM;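 active = mean inhibition of at least 75% with every replicate also reaching 75%; inconclusive = mean inhibition at least 75% but some replicate below; inactive = mean inhibition below 75%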;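 also: 0% = median of neutral control wells and 100% = pilot-screen positive control compound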
Peg3 prom inh-2: Peg3 promoter reporter inhibitors, retest, confirmation, cell-based, HeLa, luciferase reporter, single concentration. shares compounds with Peg3 prom inh-1. HeLa PEG-Prom luciferase reporter, luminescence, overnight. inhibition, % at 20 µM. AID 602417, 2012. 1,300 compounds, 84% hits;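 active = at 20 µM dose, 40% or more inhibition averaged across four replicates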
The depositor's hits bear a star; u = inconclusive; x = no result given. A selection: hits, their analogues and other compounds. The true share with any hit is near 4.1%.

SMILES	TROY NFkB inh	Peg3 prom inh-1	MITF TRPM1 inh	TWEAK Fn14 block	LMP1 NFkB inh	Shn3 3UTR inh	Peg3 prom inh-2
O=C(N/N=C/c1sc(N2CCOCC2)nc1-c1ccccc1)c1cccc(S(=O)(=O)N2CCCC2)c1	9.9	65.7*	52.3	51.0*	11.3	89.9*	65.7*
CC(=O)Nc1cccc(N(C)S(C)(=O)=O)c1	-10.7	1.1	-1.8	3.2	4.4	-6.1	x
CN1CCN(c2ccc(-c3ccc4ccccc4n3)cc2)CC1	92.1*	105.0*	75.9*	102.7*	83.3*	u	95.2*
CCc1nc2ccc(C(=O)Nc3cccc(OCC(=O)N(C)C)c3)cn2c1N(C)Cc1ccc(OC)cc1	5.2	71.7*	x	4.3	x	39.0	42.4*
O=C(Cn1ncc(Cl)c(Cl)c1=O)N1CCN(Cc2ccccc2)CC1	55.5*	103.1*	98.5*	87.1*	88.4*	61.2	94.7*
O=C(N/N=C(\c1ccccc1)c1cccnc1)c1ccc(O)cc1	-11.3	14.9	-1.7	-7.3	-8.0	-5.0	x
CCCCOc1ccc(C(=O)NCC(=O)NCC2CCCO2)cc1 (configuration not stated)	-8.6	10.3	-1.1	13.5	1.1	-9.2	x
O=C(O)c1cc(S(=O)(=O)N2CCN(S(=O)(=O)c3ccc4ccccc4c3)CC2)ccc1Br	-7.1	4.8	-4.0	23.3	5.3	9.1	x
Cc1cccc2nc(CSc3nc4[nH]ncc4c(=O)n3-c3ccccc3Cl)cc(=O)n12	9.9	-43.0	14.9	11.6	0.9	14.3	x
CS(=O)(=O)Nc1ccccc1C(=O)OCC(=O)N1CCC(c2ccccc2)=N1	2.6	-8.0	3.9	-23.0	-2.0	3.6	x
O=C(O)c1cc(N/N=C/c2ccc3c(c2)OCO3)ccc1Cl	-60.4	-0.4	39.1	19.9	-3.8	-9.1	x
COc1ccc(S(=O)(=O)/N=C2/C=CC(=O)C(C)=C2C)cc1	15.5	13.0	6.6	14.1	-2.6	11.3	x
O=C(Nc1cccc(C(=O)O)c1)Nc1ccc2c(c1)OCO2	-30.1	84.0*	89.3*	5.5	73.3*	74.4	73.5*
O=C(c1cnc(N2CCN(c3ncccn3)CC2)c2ccccc12)N1CCN(c2ncccn2)CC1	32.1	60.2*	-4.6	39.6	9.5	35.6	34.4
COc1cc(-c2cc(C(=O)Nc3ccc(C)c(S(=O)(=O)N4CCOCC4)c3)c3ccccc3n2)cc(OC)c1OC	3.5	52.5*	2.2	3.3	22.5	24.8	37.5
Cc1ccc(Cn2c(CCNc3nc(-c4ccc(Cl)c([N+](=O)[O-])c4)cs3)nc3cc(Cl)c(Cl)cc32)cc1	37.0	72.7*	3.3	32.3	2.2	-16.7	34.8
Cc1ccc(S(=O)(=O)N(C)C)cc1NC(=O)c1cncc(Br)c1	11.5	54.7*	36.3	31.1	12.5	23.6	69.2*
COC(=O)c1cccc(NC(=O)CSc2nnc(C)o2)c1	-0.1	-26.4	-3.7	17.1	-1.2	10.3	x
O=C(NCc1ccccc1)c1cc[n+](Cc2ccccc2)cc1	-14.8	8.0	0.0	-4.8	1.1	-8.1	x
COc1ccc(CN(C)C(=O)C(Cc2ccccc2)NC(=O)c2ccccc2)cc1F (configuration not stated)	12.8	54.1*	4.0	27.9	9.6	7.8	84.4*
CCn1nc(C)cc1-c1nnc(Sc2ncc([N+](=O)[O-])s2)n1C	-5.7	110.2*	93.7*	17.2	16.5	95.3*	99.9*
CC(NS(=O)(=O)OCC(Cl)(Cl)Cl)c1ccc(C(C)(C)C)cc1 (configuration not stated)	-16.8	56.0*	-1.1	12.4	9.4	10.2	48.6*
CCOc1ccccc1NC(=O)[C@@H](NC(=O)c1ccccc1F)C(C)C	1.1	2.6	x	12.8	-2.5	13.7	x
Nc1ccc2cccc(O)c2c1	49.8	-273.2	21.1	23.4	-7.5	9.8	x
O=C(O)c1ccc(N/N=C/c2ccc3c(c2)OCO3)cc1	82.2*	94.4*	83.4*	102.0*	64.8*	60.1	81.8*
SMILES	TROY NFkB inh	Peg3 prom inh-1	MITF TRPM1 inh	TWEAK Fn14 block	LMP1 NFkB inh	Shn3 3UTR inh	Peg3 prom inh-2
COc1ccc(C(=O)NC(=O)Nc2cc(C)ccn2)cc1	78.9*	72.4*	70.2*	97.4*	68.0*	23.7	38.0
Cc1ccc(-c2nc(-c3ccccn3)no2)cc1Cl	82.1*	92.9*	82.6*	103.7*	68.0*	69.8	71.9*
Cn1c(SCC(=O)Nc2ccc3nc(SCC(=O)N4CCCC4)sc3c2)nnc1-c1ccc(N)cc1	-9.4	9.3	8.9	-17.8	-4.2	-1.0	x
COc1cccc(/C=N/Nc2ccc(C(=O)O)cc2)c1O	83.8*	101.4*	105.3*	103.3*	83.1*	92.3*	94.2*
CCCCCCCCCCCCCCCC(O)C[N+](C)(C)CCO (configuration not stated)	2.3	103.8*	3.5	-60.5	-7.0	28.7	86.5*
O=c1c(-c2ccccc2)c(O)c2cccc3c2n1CCC3	17.6	-22.5	3.6	-3.4	-4.3	-1.4	x
O=S(=O)(Nc1ccccc1Cl)c1cc(NC(=S)NCCN2CCOCC2)ccc1Cl	4.8	11.5	4.3	10.4	5.6	15.7	x
COc1cccc(CNC(=O)CCC2CCCN(C(=O)c3cccnc3SC)C2)c1 (configuration not stated)	0.6	-30.3	-4.6	-0.9	2.3	-8.0	x
COc1ccc(C[C@H]2CN3C(=NC[C@@H]3Cc3ccc(O)cc3)N2C[C@H](C)NC(=O)CCC2CCCCC2)cc1	7.9	63.1*	-4.3	-15.8	-0.7	6.2	28.9
Cc1cc(C)n(-c2nc3ccccc3c(=O)n2OCC(N)=O)n1	1.9	1.2	8.9	24.2	-6.6	-17.9	x
CC(=O)C1=C(O)C(=O)N(CCCn2ccnc2)C1c1ccc(C)cc1 (configuration not stated)	6.8	1.9	2.9	-4.7	10.3	-1.0	x
COc1ccc(CCNC(=O)COC(=O)c2cc(OC)c(OC)cc2OC)cc1	-3.6	-1.2	0.4	-8.3	-1.4	63.4	x
Fc1ccc(Nc2nc(-c3ccncc3)nc3ccccc23)cc1F	6.0	54.3*	-16.9	-26.7	-2.8	14.0	33.3
OCC(O)C(O)C(O)c1cnn(-c2ccccc2)n1 (configuration not stated)	8.6	5.8	-1.9	17.0	-1.0	6.7	x
c1ccc(-c2nc(-c3ccccn3)no2)cc1	73.3*	75.9*	53.5	93.8*	41.3*	16.1	46.4*
